According to PubChem BioAssay (EPA / NIEHS):
Active and inactive are the calls of the source. Rule for the calls: active = hit-call score of the fitted dose curve at least 0.9, where 1 is the maximum; inactive = score below 0.9.

Tests used:
[1] = ATG_GLI_CIS: Attagene CIS-FACTORIAL HepG2 Assay for human Zinc Finger Protein GLI1 (AID 2282945); settings: HepG2, Attagene cis-factorial reporter mRNA, GLI element; actives raise or lower the signal
Outline: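 HepG2 cells transiently transfected with cis-promoter multiplexed reporter units report endogenous transcription factor activity. After 24 h chemical exposure, reporter mRNA was quantified by RT-PCR, 6-FAM labelling, HpaI digestion and capillary electrophoresis, with bidirectional fitting against DMSO.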

[2] = ATG_ISRE_CIS: Attagene CIS-FACTORIAL HepG2 Assay for human Interferon Regulatory Factor 1 (IRF1) binding to an Interferon-Stimulated Response Element (ISRE) (AID 2282948); settings: HepG2 ISRE cis-reporter (Attagene), mRNA transcription readout; actives raise or lower the signal
Outline: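 Endogenous transcription factor activity read as reporter transcript abundance via RT-PCR and capillary electrophoresis. HepG2 cells transiently transfected, 24 h chemical exposure. Gain or loss fitted against DMSO baseline.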

[3] = ATG_M_32_CIS: Attagene CIS-FACTORIAL HepG2 Assay for M32 Transcription Factor (Internal Marker) (AID 2282949); settings: HepG2 Attagene cis-factorial M32 reporter, mRNA; actives raise or lower the signal;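 note: background control marker of the multiplexed CIS panel rather than a real target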
Outline: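 HepG2 human liver cells transiently transfected with cis-promoter-driven multiple reporter transcription units, dosed 24 h. Reporter mRNA quantified by RT-PCR, FAM-labelled primer extension, HpaI digest and capillary electrophoresis; bidirectional fit versus DMSO baseline.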

[4] = ATG_M_06_CIS: Attagene CIS-FACTORIAL HepG2 Assay for M06 Transcription Factor (Internal Marker) (AID 2282950); settings: HepG2 Attagene CIS-FACTORIAL M06 internal marker reporter; actives raise or lower the signal
Outline: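 Fluorescence-labelled RT-PCR products from cis-promoter reporter units, cut with HpaI and resolved by capillary electrophoresis, give the signal. Cells are human HepG2, dosed for 24 h. Serves as background control, fitted relative to DMSO.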

[5] = target: Heat shock factor protein 1 (Homo sapiens) (UniProt Q00613); test: ATG_HSE_CIS: Attagene CIS-FACTORIAL HepG2 Assay for human Heat Shock Transcription Factor 1 (HSE) (AID 2282953); settings: HepG2 HSE cis-reporter, Attagene RNA transcription; actives raise or lower the signal
Outline: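 After a 24 h incubation with test chemical, transfected HepG2 cells were harvested for RNA; reporter transcripts were measured by RT-PCR and capillary electrophoresis. Values reflect gain or loss of signal relative to DMSO.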

[6] = ATG_MRE_CIS: Attagene CIS-FACTORIAL HepG2 Assay for human Metal Responsive Element (MRE) (AID 2282954); settings: HepG2 MRE cis-reporter transcription, Attagene multiplex; actives raise or lower the signal
Outline: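 Cells were transfected with cis-promoter reporter transcription units, then dosed for 24 h. RNA was reverse-transcribed, amplified, fluorescently labelled and resolved by capillary electrophoresis, and activity was fitted in both directions relative to DMSO.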

[7] = target: Paired box protein Pax-6 (Homo sapiens) (UniProt P26367); test: ATG_Pax6_CIS: Attagene CIS-FACTORIAL HepG2 Assay for human Paired Box 6 (PAX6) (AID 2282956); settings: HepG2 CIS-FACTORIAL PAX6 reporter transcription, RNA readout; actives raise or lower the signal
Outline: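 Read-out is reporter transcript level, measured by RT-PCR with fluorescent primer extension and capillary electrophoresis after 24 h dosing of transfected HepG2 cells. Activity in either direction fitted relative to DMSO control.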

[8] = ATG_PXRE_CIS: Attagene CIS-FACTORIAL HepG2 Assay for human Pregnane X Receptor Element (PXRE) (AID 2282957); settings: HepG2 Attagene CIS-FACTORIAL PXRE reporter, mRNA; actives raise or lower the signal
Outline: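 Using HepG2 transfected with multiple reporter transcription units, endogenous factor-driven transcription was scored as reporter mRNA after 24 h exposure.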

[9] = ATG_PPRE_CIS: Attagene CIS-FACTORIAL HepG2 Assay for human Peroxisome Proliferator-activated Response Element (PPRE) (AID 2282958); settings: HepG2 PPRE cis-element reporter, Attagene transcription factor profiling; actives raise or lower the signal
Outline: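 Cells are first transfected transiently with the multiplexed reporter library, then dosed for 24 h. Total RNA is reverse-transcribed, amplified, fluorescently end-labeled and HpaI-cut before capillary electrophoresis; activity is fitted bidirectionally against DMSO controls.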

[10] = ATG_RORE_CIS: Attagene CIS-FACTORIAL HepG2 Assay for human RAR-related Orphan Receptor Element (RORE) (AID 2282959); settings: HepG2 Attagene cis-factorial RORE reporter, mRNA; actives raise or lower the signal
Outline: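 Cells were HepG2 carrying transfected cis-regulated reporter constructs, dosed for 24 hours. Total RNA was reverse-transcribed and reporter cDNA amplified, fluorescently labeled and sized by capillary electrophoresis. Activity was fitted bidirectionally relative to DMSO.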

[11] = ATG_Sox_CIS: Attagene CIS-FACTORIAL HepG2 Assay for human SRY-box transcription factor (SOX) (AID 2282960); settings: HepG2 Attagene cis-factorial SOX reporter, mRNA; actives raise or lower the signal
Outline: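 Transient MRTU transfection of HepG2; 24 h compound incubation; TriZol RNA, oligo(dT) RT, PCR, 6-FAM primer extension, HpaI cut, CE. Bidirectional fit, DMSO = baseline.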

[12] = target: Transcription factor Sp1 (Homo sapiens) (UniProt P08047); test: ATG_Sp1_CIS: Attagene CIS-FACTORIAL HepG2 Assay for human Specificity Protein 1 (Sp1) (AID 2282961); settings: HepG2 Sp1 cis-reporter transcription, actives raise or lower the signal
Outline: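 Endogenous Sp1 activity was gauged in human liver HepG2 cells bearing transfected reporter units under a cis-regulating promoter. After 24 h dosing, reporter mRNA was quantified by RT-PCR with capillary electrophoresis, and activity fitted bidirectionally versus DMSO.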

[13] = ATG_SREBP_CIS: Attagene CIS-FACTORIAL HepG2 Assay for human Sterol Regulatory Element Binding (SREBP) (AID 2282962); settings: HepG2 Attagene cis-factorial SREBP reporter, mRNA; actives raise or lower the signal
Outline: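 Endogenous SREBP activity read as cis-element-driven reporter transcript in transiently transfected HepG2, 24 h post-dosing; quantified via RT-PCR plus capillary electrophoresis of fluorescent fragments. Gain or loss of signal fitted relative to DMSO baseline.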

[14] = target: Signal transducer and activator of transcription 3 (Homo sapiens) (UniProt P40763); test: ATG_STAT3_CIS: Attagene CIS-FACTORIAL HepG2 Assay for human Signal Transducer and Activator of Transcription 3 (STAT3) (AID 2282963); settings: HepG2, Attagene cis-factorial STAT3 reporter transcription; actives raise or lower the signal
Outline: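 HepG2, MRTU-transfected, 24 h dosing. RNA → RT → PCR → FAM label → HpaI → CE. Bidirectional fit vs DMSO.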

[15] = ATG_TA_CIS: Attagene CIS-FACTORIAL HepG2 Assay for human TA Basal Promoter (AID 2282964); settings: HepG2 Attagene CIS-factorial TA basal promoter reporter; actives raise or lower the signal
Outline: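 Multiplexed mRNA reporter assay, HepG2, 24 h. Reporter cDNA amplified, 6-FAM primer-extended, HpaI-cut, CE-sized; DMSO = negative control and baseline.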

Measured: outcome

Sequence of Signal transducer and activator of transcription 3 (Homo sapiens) (P40763 whole entry, looked up): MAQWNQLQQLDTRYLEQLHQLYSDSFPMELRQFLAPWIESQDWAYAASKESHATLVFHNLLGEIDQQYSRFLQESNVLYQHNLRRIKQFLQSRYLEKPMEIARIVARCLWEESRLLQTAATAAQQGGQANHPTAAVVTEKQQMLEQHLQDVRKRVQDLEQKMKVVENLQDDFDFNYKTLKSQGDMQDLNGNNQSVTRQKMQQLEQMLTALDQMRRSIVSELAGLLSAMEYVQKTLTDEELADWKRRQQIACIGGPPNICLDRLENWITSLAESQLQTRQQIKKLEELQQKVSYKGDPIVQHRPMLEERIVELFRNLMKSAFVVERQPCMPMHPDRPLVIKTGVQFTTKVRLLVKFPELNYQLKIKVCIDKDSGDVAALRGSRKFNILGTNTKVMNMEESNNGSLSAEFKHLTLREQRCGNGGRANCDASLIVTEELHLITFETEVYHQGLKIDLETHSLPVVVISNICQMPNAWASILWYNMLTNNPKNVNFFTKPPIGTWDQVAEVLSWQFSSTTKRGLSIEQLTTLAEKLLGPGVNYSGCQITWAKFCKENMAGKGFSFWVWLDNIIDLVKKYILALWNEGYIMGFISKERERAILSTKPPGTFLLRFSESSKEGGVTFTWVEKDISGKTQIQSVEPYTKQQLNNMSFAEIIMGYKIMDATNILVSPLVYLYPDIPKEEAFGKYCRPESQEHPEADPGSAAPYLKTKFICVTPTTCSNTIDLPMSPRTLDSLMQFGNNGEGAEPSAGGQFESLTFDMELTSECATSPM
Sequence of Heat shock factor protein 1 (Homo sapiens) (Q00613 whole entry, looked up): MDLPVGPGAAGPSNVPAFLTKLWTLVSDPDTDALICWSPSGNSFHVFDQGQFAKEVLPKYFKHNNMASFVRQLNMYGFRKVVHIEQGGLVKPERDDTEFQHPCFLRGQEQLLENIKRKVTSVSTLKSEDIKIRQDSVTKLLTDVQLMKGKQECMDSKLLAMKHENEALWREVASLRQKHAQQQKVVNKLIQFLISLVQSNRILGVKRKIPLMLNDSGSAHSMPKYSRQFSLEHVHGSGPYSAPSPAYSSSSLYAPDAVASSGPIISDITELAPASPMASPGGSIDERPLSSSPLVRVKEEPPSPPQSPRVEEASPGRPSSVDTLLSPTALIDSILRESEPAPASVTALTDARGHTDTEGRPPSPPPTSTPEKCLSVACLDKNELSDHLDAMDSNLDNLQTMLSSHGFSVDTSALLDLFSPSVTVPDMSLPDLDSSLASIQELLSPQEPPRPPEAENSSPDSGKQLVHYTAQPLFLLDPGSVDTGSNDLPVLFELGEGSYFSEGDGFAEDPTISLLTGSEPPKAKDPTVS
Sequence of Transcription factor Sp1 (Homo sapiens) (P08047 whole entry, looked up): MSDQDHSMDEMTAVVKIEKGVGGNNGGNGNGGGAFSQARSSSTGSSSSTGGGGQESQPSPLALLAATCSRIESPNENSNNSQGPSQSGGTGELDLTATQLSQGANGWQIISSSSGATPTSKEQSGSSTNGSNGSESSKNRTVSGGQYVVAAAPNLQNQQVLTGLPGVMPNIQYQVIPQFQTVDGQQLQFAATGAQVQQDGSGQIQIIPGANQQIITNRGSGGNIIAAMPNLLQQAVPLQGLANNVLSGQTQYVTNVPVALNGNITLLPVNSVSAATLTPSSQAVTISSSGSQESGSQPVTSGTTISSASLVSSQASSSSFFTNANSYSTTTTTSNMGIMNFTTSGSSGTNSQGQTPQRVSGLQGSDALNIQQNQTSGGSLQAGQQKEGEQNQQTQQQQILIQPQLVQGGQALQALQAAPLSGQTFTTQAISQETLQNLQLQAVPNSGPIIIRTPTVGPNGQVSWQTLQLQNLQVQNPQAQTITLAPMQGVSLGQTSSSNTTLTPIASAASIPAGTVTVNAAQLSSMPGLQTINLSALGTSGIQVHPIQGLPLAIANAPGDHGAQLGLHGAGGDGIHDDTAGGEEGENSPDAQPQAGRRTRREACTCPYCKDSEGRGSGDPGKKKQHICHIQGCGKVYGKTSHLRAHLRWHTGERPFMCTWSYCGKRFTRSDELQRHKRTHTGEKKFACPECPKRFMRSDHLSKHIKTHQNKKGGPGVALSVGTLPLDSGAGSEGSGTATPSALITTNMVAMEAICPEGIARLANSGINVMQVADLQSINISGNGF
Sequence of Paired box protein Pax-6 (Homo sapiens) (P26367 whole entry, looked up): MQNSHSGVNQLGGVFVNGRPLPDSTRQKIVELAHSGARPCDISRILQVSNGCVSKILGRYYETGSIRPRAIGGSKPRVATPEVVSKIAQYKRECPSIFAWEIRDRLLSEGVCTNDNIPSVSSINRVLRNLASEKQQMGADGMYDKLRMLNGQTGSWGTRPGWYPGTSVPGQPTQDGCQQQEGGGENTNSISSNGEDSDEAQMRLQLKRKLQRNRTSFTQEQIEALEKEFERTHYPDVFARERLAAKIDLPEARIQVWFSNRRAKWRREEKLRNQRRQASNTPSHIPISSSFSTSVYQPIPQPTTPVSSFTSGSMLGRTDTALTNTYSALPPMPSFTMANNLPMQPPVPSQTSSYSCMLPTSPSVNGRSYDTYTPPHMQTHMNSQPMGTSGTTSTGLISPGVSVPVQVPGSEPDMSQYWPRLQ

Nc1ccn([C@H]2CC[C@@H](CO)O2)c(=O)n1
inactive: all assays above
